# Screening data: PubChem, several laboratories
# ALR inh: inhibitors of human sulfhydryl oxidase ALR. P55789. purified ALR, DTT oxidation, H2O2 HRP-luminol luminescence. inhibition, % (test concentration not listed). 290,000 tested, 3.8% active. AID 485317;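 active = mean replicate inhibition above about 79%, with every replicate also reaching it, limit read from the data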
# Target sequence (P55789 whole entry, looked up): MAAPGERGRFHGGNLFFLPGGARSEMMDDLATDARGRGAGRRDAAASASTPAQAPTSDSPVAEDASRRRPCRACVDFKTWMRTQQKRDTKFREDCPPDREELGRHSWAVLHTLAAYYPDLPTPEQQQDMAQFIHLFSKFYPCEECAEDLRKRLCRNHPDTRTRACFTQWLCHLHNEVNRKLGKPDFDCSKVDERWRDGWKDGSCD
# SMARCA2 activ: activators of SMARCA2 function | MG213 cells, MMTV-luciferase reporter, dexamethasone, overnight | 370,000 tested, 1% active | activation, % at 9.1 µM; in the data active = activation above about 7.8%;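 also: 0% = vehicle wells and 100% = reference activator wells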
# PfM18AAP inh: PfM18AAP enzyme inhibition. recombinant PfM18AAP, H-Glu-NHMec fluorogenic cleavage. inhibition, % at 7.35 µM. 290,000 tested, 1.2% active;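 active = inhibition above the campaign mean inhibition over all tested compounds plus 3 SD, cut at about 28% in these data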;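 also: 0% = plate median of test compound wells and 100% = 2 mM ZnCl2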
# Exocytosis inh: blocks lytic granule exocytosis; TALL-104 LAMP-1 surface exposure, flow cytometry; cells stimulated with thapsigargin and PMA; inhibition, % at 10 µM; 360,000 tested, 0.66% active;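 active = inhibition above about 55%, limit read from the data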
# GASC-1 inh: blocks human GASC-1 demethylase activity; Q9H3R0; GST-JMJD2C(1-420) H3K9me3 demethylation, DELFIA europium; inhibition, % at 2.35 µM; 330,000 tested, 0.069% active;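 active = more than half of a compound's replicate wells show inhibition beyond 50%, single wells judged on their own value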;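 also: signal counts dimethyl H3K9 product captured on neutravidin plate; 0% = median of DMSO wells and 100% = 0.3 times that DMSO median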
# MIN6 prolif: inducers of beta-cell replication in MIN6 cells | MIN6 cells proliferation, ATPlite luminescence, 48 h; cells starved in 0.2% serum; 100% = growth in 10% serum | proliferation, % at 10 µM | 330,000 tested, 0.29% active;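 active = compounds whose signal lies at least 3.5 SD above the mean of all wells on their plate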;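 also: 0% = DMSO-treated cells in low-serum medium and 100% = 10% serum control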
# * hit, by the source's call; nt = not tested or not shown. A selection: hits, their analogues and other compounds. The true share with any hit is near 5.4%.
SMILES,ALR inh,SMARCA2 activ,PfM18AAP inh,Exocytosis inh,GASC-1 inh,MIN6 prolif
CCN(CC)CCCn1c2c(c(SCC(=O)Nc3cc(C)cc(C)c3)nc1=O)CCC2,nt,-4,nt,4,nt,nt
O=C(CSc1nncn1-c1ccccc1)Nc1ccc(N2CCOCC2)cc1,99*,0,10,-1,-8,-2
Cc1c(C(=O)N/N=C/c2ccccc2Cl)[nH][nH]c1=O,nt,0,nt,nt,nt,nt
Cc1c(C(=O)Oc2ccc(Cl)cc2)n(C)oc1=O,nt,4,-4,-4,-11,0
O=C1CCC/C(=N\NC(=O)c2ccc(NS(=O)(=O)c3ccc(Br)cc3)cc2)C1,7,0,30*,-7,2,-1
COC(=O)[C@]12C[C@H](CC(=O)NCc3ccc(OC)c(OC)c3)C(=O)N(CCc3ccc(OC)c(OC)c3)C1=C[C@H](C(C)C)O[C@@H]2C1CC1,nt,-2,nt,nt,nt,nt
CCN(CC)CCn1c2c(c(SCC(=O)Nc3cccc(C(C)=O)c3)nc1=O)CCCC2,nt,-1,nt,8,-24,-4
CC(=O)CC[C@@H]1CC[C@]2(CCCN(S(C)(=O)=O)C2)O1,nt,-1,nt,nt,nt,nt
CC(=NNc1nc2ccccc2s1)c1ncccn1,nt,3,nt,102*,nt,nt
CCN(CC)c1ccc(NC(=O)Cn2cc3c(n2)CCC(C)C3)c(C)c1 (configuration not stated),99*,0,25,4,2,-6
COC(=O)c1cc(-c2ccc3ccccc3c2)c(=O)n2c1CCC2,nt,-1,nt,nt,nt,nt
Cc1ccc(S(=O)(=O)NCC(=O)N2CCN(c3ccccn3)CC2)cc1C,nt,-3,nt,nt,nt,nt
COc1cc(/C=N/NC(=O)c2ccc(Cn3cc([N+](=O)[O-])cn3)o2)cc(Br)c1O,96*,2,6,2,-6,-1
N/N=C(\Cc1cscn1)c1ccc(O)cc1O,34,-6,11,5,26,0
CCc1sc(NC(C)=O)nc1-c1ccccc1,-15,-3,-1,-5,11,-3
CC(C)CC1Nc2ccc(C(=O)NCCCN3CCOCC3)cc2NC1=O (configuration not stated),-23,0,26,-14,-21,-3
O=C(N[C@H](Cc1ccccc1)C(=O)NCCN1CCOCC1)[C@H]1O[C@@H](n2ccc(=O)[nH]c2=O)[C@H](O)[C@@H]1O,nt,3,nt,nt,nt,nt
CCN(CC)C(=O)CC[C@H]1CC[C@]2(CCCN(Cc3cccc4ccccc34)C2)O1,nt,0,nt,nt,nt,nt
O=C(CSc1nnc(-c2ccccc2)c2ccccc12)NCC1CCCO1 (configuration not stated),4,nt,0,0,0,3
Cc1ccc(S(=O)(=O)Nc2ccc(C(=O)NCc3cccnc3)cc2)cc1,-11,7,2,-3,2,1
Oc1ccc2ccccc2c1C=NN1CCN(Cc2ccc(Cl)cc2)CC1,nt,-2,nt,nt,nt,nt
Nc1ccc(-c2nc3ccc(C(=O)O)cc3s2)cc1,99*,-6,9,0,-37,nt
Cc1ccc(-c2ccc(CCC(=O)O)n2NC(=O)c2cccs2)cc1,99*,2,1,-9,16,4
COc1ccc(C(C)(O)c2nc(-c3ccc(F)cc3OC)cs2)cc1 (configuration not stated),nt,-3,nt,1,nt,nt
CCCC[C@H](C(=O)N(C)c1ccccc1)[C@@H](O)c1ccc2ccccc2c1,nt,-4,nt,nt,nt,nt
SMILES,ALR inh,SMARCA2 activ,PfM18AAP inh,Exocytosis inh,GASC-1 inh,MIN6 prolif
O=C(O)CCCN1C(=O)/C(=C/c2ccncc2)SC1=S,nt,-5,-14,0,-2,-1
COC(=O)C(C)Sc1nnc(Cc2cc(=O)[nH]c(=O)[nH]2)n1-c1cc(C)ccc1C (configuration not stated),91*,1,4,-4,-7,2
O=C(Nc1ccc2c(c1)nc1n2CCSC1)c1ccccc1,99*,4,-15,1,-2,-4
O=C(NCCc1cccc(F)c1)c1cc2ccccn2n1,nt,4,nt,nt,nt,nt
COC(=O)C(=C/C(C)=C/c1cccnc1)C(=O)OC,92*,0,-3,-2,-9,-1
CC(=O)NS(=O)(=O)c1cccnc1Nc1ccc(Cl)c(Cl)c1,98*,0,12,-3,3,2
